# Measurements reported in PubChem BioAssay (EPA / NIEHS).
# Records with an inconclusive call do not appear. The source made the active and inactive calls. How the source made its calls, unless noted: active means hit-call score of the fitted dose curve at least 0.9, where 1 is the maximum; inconclusive means response in the unintended direction; inactive means score below 0.9.
# Experiments:
# [1] = ATG_TAL_CIS: Attagene CIS-FACTORIAL HepG2 Assay for human TAL Basal Promoter (AID 2282966; active means hit-call score of the fitted dose curve at least 0.9, where 1 is the maximum; inactive means score below 0.9;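 further: background control endpoint measuring basal TAL promoter reporter mRNA not a specific factor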); details: HepG2 Attagene cis-factorial TAL promoter reporter; actives raise or lower the signal
# Outline: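 Readout: reporter mRNA, fluorescence by CE. System: HepG2, transient multi-reporter transfection, endogenous TF activity. Exposure: 24 h. Analysis: bidirectional, DMSO-normalized; background control.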
# [2] = ATG_VDRE_CIS: Attagene CIS-FACTORIAL HepG2 Assay for human Vitamin D Receptor Element (VDRE) (AID 2282968; active means hit-call score of the fitted dose curve at least 0.9, where 1 is the maximum; inactive means score below 0.9); details: HepG2 VDRE cis-reporter transcription, actives raise or lower the signal
# Outline: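 HepG2 cells transiently transfected with cis-element reporter units, dosed 24 h; reporter mRNA measured by RT-PCR, 6-FAM labeling, HpaI digestion and capillary electrophoresis. Activity fitted bidirectionally against DMSO baseline.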
# [3] = molecular target: Estrogen receptor (Homo sapiens) (UniProt P03372); test: ATG_ERa_TRANS: Attagene TRANS-FACTORIAL HepG2 Assay for human Estrogen Receptor alpha (ERa) (AID 2282970); details: HepG2 Attagene TRANS ERa GAL4 reporter, mRNA
# Chain of Estrogen receptor (Homo sapiens) (P03372 whole entry, looked up, the tested form may be a part): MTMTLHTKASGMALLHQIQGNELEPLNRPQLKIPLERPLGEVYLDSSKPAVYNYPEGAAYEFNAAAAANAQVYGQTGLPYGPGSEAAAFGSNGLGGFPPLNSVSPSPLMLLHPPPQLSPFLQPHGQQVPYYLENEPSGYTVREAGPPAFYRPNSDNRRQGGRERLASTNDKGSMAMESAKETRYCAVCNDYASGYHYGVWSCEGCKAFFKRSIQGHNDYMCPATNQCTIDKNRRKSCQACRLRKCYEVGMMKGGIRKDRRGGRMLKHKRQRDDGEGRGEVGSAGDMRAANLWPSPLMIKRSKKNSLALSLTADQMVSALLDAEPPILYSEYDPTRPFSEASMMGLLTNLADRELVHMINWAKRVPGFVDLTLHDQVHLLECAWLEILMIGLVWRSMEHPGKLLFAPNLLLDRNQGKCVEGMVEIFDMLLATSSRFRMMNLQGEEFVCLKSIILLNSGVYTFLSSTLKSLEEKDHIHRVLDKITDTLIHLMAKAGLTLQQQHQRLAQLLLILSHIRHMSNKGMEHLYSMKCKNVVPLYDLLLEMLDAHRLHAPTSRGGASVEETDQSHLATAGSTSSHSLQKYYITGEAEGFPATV
# Outline: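 Transactivation via ERa-Gal4 chimera in HepG2; 24 hour incubation; reporter mRNA detected by fluorescence RT-PCR and capillary electrophoresis.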
# [4] = molecular target: X-box-binding protein 1 (Homo sapiens) (UniProt P17861); test: ATG_Xbp1_CIS: Attagene CIS-FACTORIAL HepG2 Assay for human X-box Binding Protein 1 (XBP1) (AID 2282972; active means hit-call score of the fitted dose curve at least 0.9, where 1 is the maximum; inactive means score below 0.9); details: HepG2 XBP1 cis-element reporter, Attagene multiplex; actives raise or lower the signal
# Chain of X-box-binding protein 1 (Homo sapiens) (P17861 whole entry, looked up): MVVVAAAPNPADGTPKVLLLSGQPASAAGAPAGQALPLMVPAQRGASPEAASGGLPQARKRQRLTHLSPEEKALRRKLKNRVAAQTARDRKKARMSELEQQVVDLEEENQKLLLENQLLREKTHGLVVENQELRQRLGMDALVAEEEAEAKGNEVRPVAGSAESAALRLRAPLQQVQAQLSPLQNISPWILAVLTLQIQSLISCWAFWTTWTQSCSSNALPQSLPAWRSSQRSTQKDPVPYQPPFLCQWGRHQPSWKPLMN
# Outline: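 After a 24-hour chemical exposure of HepG2 cells carrying cis-regulated reporters, reporter mRNA levels are assessed. Quantification uses RT-PCR, 6-FAM labelling and capillary electrophoresis. Gain- or loss-of-signal is fitted against DMSO.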
# [5] = ATG_M_19_TRANS: Attagene TRANS-FACTORIAL HepG2 Assay for M19 Transcription Factor (Internal Marker) (AID 2282974); details: HepG2 Attagene TRANS-FACTORIAL M19 internal marker reporter
# Outline: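 Cells: human HepG2, transiently transfected with multiplexed reporter transcription units. Exposure: 24 h. Detection: RT-PCR of reporter mRNA with capillary electrophoresis. Analysis: gain-of-signal vs DMSO.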
# [6] = molecular target: Bile acid receptor (Homo sapiens) (UniProt Q96RI1); test: ATG_FXR_TRANS: Attagene TRANS-FACTORIAL HepG2 Assay for Farnesoid X Receptor (FXR) (AID 2282979); details: HepG2 Attagene TRANS FXR-GAL4 reporter transcription;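 further: hits raise reporter mRNA above DMSO so AC50 marks FXR activation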
# Chain of Bile acid receptor (Homo sapiens) (Q96RI1 whole entry, looked up, the tested form may be a part): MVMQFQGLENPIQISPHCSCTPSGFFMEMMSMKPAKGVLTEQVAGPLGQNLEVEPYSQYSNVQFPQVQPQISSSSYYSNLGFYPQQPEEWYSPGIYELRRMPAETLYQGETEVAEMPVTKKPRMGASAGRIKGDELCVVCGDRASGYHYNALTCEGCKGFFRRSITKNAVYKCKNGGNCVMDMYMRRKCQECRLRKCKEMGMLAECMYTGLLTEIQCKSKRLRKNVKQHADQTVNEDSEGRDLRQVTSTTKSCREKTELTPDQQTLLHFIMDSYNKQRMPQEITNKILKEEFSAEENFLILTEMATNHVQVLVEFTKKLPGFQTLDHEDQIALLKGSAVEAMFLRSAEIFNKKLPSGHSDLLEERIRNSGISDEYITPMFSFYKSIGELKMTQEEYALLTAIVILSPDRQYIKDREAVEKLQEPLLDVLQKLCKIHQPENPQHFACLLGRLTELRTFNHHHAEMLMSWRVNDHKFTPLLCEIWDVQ
# Outline: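 Chimeric FXR-GAL4 activity in transiently transfected human HepG2 liver cells is scored as induction of reporter mRNA after 24 h of dosing. Detection uses RT-PCR with fluorescent labelling and capillary electrophoresis, with DMSO serving as baseline.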
# [7] = ATG_M_06_TRANS: Attagene TRANS-FACTORIAL HepG2 Assay for M06 Transcription Factor (Internal Marker) (AID 2282983); details: HepG2 Attagene TRANS M06 internal marker reporter;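 further: reporter transcript level by RT-PCR then capillary electrophoresis fluorescence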
# Outline: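 Measured by capillary electrophoresis of fluorescently labelled RT-PCR products, this endpoint reflects reporter mRNA in HepG2 cells harbouring exogenous NR-GAL4 reporter constructs after 24 h exposure, with DMSO as baseline.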
# [8] = ATG_M_32_TRANS: Attagene TRANS-FACTORIAL HepG2 Assay for M32 Transcription Factor (Internal Marker) (AID 2282984); details: HepG2 Attagene TRANS M32 internal marker reporter;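 further: transcript level of a background control reporter unit measured by RT-PCR and capillary electrophoresis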
# Outline: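 HepG2 cells transiently transfected with multiple GAL4-UAS reporter transcription units, dosed for 24 hours; reporter mRNA quantified by RT-PCR, 6-FAM primer extension, HpaI digestion and capillary electrophoresis. Gain-of-signal fitted versus DMSO baseline; internal background-control marker.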
# [9] = molecular target: Nuclear receptor subfamily 4 group A member 2 (Homo sapiens) (UniProt P43354); test: ATG_NURR1_TRANS: Attagene TRANS-FACTORIAL HepG2 Assay for human Nuclear Receptor Related Protein 1 (NURR1) (AID 2282985); details: HepG2 Attagene TRANS reporter, mRNA readout
# Chain of Nuclear receptor subfamily 4 group A member 2 (Homo sapiens) (P43354 whole entry, looked up, the tested form may be a part): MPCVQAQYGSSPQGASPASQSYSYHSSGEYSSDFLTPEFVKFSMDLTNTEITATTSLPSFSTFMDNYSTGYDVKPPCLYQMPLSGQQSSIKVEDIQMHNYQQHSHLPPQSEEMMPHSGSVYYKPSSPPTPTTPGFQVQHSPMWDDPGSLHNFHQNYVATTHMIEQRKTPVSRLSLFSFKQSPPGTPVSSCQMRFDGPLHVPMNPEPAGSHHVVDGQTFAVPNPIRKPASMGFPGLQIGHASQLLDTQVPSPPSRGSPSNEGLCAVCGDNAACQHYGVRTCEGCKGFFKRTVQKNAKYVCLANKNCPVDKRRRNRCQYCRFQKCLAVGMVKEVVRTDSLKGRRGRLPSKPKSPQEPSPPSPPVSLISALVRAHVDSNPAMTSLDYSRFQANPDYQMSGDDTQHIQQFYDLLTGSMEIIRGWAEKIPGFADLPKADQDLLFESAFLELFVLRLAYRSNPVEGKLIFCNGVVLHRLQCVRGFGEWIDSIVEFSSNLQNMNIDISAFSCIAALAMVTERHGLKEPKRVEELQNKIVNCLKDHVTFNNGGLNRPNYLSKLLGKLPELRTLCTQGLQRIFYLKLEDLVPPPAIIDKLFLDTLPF
# Outline: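 HepG2 cells transiently transfected with GAL4-UAS reporter units and chimeric NR-Gal4 constructs; chemical exposure 24 h. Reporter mRNA quantified by RT-PCR, fluorescent labelling and capillary electrophoresis; gain of signal fitted relative to DMSO baseline.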
# [10] = molecular target: Transcriptional activator Myb (Homo sapiens) (UniProt P10242); test: ATG_Myb_CIS: Attagene CIS-FACTORIAL HepG2 Assay for human Myeloblastosis (Myb) Proto-Oncogene Transcription Factor (AID 2282986; active means hit-call score of the fitted dose curve at least 0.9, where 1 is the maximum; inactive means score below 0.9); details: HepG2 Attagene CIS-FACTORIAL Myb reporter transcription; actives raise or lower the signal
# Chain of Transcriptional activator Myb (Homo sapiens) (P10242 whole entry, looked up): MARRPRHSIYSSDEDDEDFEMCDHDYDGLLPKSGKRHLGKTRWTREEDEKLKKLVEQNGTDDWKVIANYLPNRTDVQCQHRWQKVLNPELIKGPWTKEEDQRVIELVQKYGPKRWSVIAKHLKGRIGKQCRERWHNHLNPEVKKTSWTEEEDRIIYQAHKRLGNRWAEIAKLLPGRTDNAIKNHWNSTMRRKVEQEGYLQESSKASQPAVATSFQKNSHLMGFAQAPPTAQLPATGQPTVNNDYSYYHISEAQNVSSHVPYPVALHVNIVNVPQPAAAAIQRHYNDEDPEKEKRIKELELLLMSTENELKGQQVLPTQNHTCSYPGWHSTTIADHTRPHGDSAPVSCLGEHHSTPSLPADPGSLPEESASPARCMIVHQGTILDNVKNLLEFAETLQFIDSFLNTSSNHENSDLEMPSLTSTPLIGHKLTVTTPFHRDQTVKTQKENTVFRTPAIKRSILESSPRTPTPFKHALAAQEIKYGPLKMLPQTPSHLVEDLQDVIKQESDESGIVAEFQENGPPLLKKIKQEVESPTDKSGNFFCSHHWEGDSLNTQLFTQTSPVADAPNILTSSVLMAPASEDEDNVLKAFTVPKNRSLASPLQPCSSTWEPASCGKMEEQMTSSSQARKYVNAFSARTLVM
# Outline: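 Steps: transfect HepG2 with cis-regulated reporter units; dose with chemical for 24 h; isolate RNA, reverse-transcribe, PCR-amplify and FAM-label reporter sequences; digest with HpaI; resolve by capillary electrophoresis. Activity fitted in both directions relative to DMSO.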
# [11] = ATG_TGFb_CIS: Attagene CIS-FACTORIAL HepG2 Assay for human Transforming Growth Factor (TGF) (AID 2282967; active means hit-call score of the fitted dose curve at least 0.9, where 1 is the maximum; inactive means score below 0.9); details: HepG2 Attagene CIS TGFb reporter, mRNA transcription; actives raise or lower the signal
# Outline: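 Transcript-level reporter readout: HepG2 transfectants, 24 h exposure, RNA to cDNA, reporter-specific PCR, fluorescent primer extension, capillary sizing against ROX standards. Gain- or loss-of-signal relative to DMSO.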
# [12] = molecular target: Glucocorticoid receptor (Homo sapiens) (UniProt P04150); test: ATG_GR_TRANS: Attagene TRANS-FACTORIAL HepG2 Assay for human Glucocorticoid Receptor (GR) (AID 2282978); details: HepG2 Attagene TRANS GR reporter, mRNA transcription;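 further: activators score as hits since higher reporter transcript over DMSO is fitted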
# Chain of Glucocorticoid receptor (Homo sapiens) (P04150 whole entry, looked up, the tested form may be a part): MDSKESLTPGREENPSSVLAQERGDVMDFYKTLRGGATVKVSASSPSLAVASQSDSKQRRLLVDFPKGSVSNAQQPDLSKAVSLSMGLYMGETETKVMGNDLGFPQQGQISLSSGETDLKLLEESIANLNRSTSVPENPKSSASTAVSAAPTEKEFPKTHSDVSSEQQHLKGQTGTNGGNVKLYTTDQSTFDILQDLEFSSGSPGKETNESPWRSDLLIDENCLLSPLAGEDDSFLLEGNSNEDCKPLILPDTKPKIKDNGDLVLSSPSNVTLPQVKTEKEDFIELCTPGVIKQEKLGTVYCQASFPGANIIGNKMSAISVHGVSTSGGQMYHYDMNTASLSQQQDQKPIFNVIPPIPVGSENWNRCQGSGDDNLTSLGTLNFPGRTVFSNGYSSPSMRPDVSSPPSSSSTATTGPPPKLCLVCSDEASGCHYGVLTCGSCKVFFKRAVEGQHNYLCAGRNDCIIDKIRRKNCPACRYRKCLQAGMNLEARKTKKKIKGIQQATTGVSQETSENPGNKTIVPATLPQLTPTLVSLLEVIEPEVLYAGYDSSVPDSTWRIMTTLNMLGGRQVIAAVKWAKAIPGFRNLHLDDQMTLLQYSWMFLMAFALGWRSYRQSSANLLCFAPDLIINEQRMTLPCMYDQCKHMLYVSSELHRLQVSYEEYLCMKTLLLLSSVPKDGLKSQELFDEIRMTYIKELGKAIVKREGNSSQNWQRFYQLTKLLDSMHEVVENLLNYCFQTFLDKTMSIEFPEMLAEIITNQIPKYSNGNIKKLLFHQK
# Outline: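 In this trans-factorial format, exogenous NR-GAL4 chimeric proteins in transfected HepG2 cells regulate GAL4-UAS reporter transcription. After 24 h treatment, reporter mRNA induction relative to DMSO is read by RT-PCR and capillary electrophoresis.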
# [13] = molecular target: Oxysterols receptor LXR-alpha (Homo sapiens) (UniProt Q13133); test: ATG_LXRa_TRANS: Attagene TRANS-FACTORIAL HepG2 Assay for human Liver X Receptor alpha (LXRa) (AID 2282980); details: HepG2 Attagene TRANS reporter, LXRa transactivation
# Chain of Oxysterols receptor LXR-alpha (Homo sapiens) (Q13133 whole entry, looked up): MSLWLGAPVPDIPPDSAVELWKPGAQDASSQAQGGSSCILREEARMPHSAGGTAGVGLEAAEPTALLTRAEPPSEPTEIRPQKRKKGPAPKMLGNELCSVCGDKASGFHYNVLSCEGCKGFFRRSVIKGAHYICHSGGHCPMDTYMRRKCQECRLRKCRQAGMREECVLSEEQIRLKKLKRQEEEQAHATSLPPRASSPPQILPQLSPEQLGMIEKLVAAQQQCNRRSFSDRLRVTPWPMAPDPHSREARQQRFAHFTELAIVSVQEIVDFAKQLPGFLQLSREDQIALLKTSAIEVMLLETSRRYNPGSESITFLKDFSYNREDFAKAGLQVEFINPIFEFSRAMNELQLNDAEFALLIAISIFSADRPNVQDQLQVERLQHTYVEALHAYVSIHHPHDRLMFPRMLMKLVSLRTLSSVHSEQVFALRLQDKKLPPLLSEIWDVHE
# Outline: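 Transient HepG2 transfectants, 24 h dosing, RT-PCR/CE mRNA reporter quantitation; gain-of-signal vs DMSO.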
# [14] = molecular target: Oxysterols receptor LXR-beta (Homo sapiens) (UniProt P55055); test: ATG_LXRb_TRANS: Attagene TRANS-FACTORIAL HepG2 Assay for human Liver X Receptor beta (LXRb) (AID 2282981); details: HepG2 Attagene TRANS GAL4-LXRb reporter, mRNA
# Outline: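 HepG2 cells transiently transfected with multiple reporter transcription units carrying chimeric NR-Gal4 proteins acting on GAL4-UAS reporters; compound exposure 24 h. Reporter mRNA quantified by RT-PCR, 6-FAM labelling, HpaI digestion and capillary electrophoresis; gain of signal versus DMSO.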
# [15] = molecular target: Nuclear receptor subfamily 1 group I member 3 (Homo sapiens) (UniProt Q14994); test: ATG_CAR_TRANS: Attagene TRANS-FACTORIAL HepG2 Assay for human Constitutive Androstane Receptor (CAR) (AID 2282969); details: HepG2 Attagene TRANS-FACTORIAL CAR reporter;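 further: activators raise reporter mRNA above DMSO so AC50 marks induction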
# Chain of Nuclear receptor subfamily 1 group I member 3 (Homo sapiens) (Q14994 whole entry, looked up, the tested form may be a part): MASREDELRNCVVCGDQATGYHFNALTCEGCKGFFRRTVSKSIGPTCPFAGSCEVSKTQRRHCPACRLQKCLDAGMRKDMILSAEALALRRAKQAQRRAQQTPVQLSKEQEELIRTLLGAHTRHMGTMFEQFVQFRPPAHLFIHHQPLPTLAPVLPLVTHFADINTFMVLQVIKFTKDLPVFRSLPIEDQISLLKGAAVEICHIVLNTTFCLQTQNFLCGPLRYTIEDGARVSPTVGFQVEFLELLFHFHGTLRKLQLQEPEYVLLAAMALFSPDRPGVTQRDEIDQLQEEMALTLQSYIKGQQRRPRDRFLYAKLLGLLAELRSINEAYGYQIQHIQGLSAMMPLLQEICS
# Outline: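 HepG2 cells transiently transfected with multiplexed GAL4-UAS reporter units expressing chimeric NR-Gal4 proteins; compound exposure 24 h. Reporter mRNA measured by RT-PCR, 6-FAM labelling, HpaI digestion and capillary electrophoresis; gain-of-signal fitted against DMSO baseline.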
# [16] = molecular target: Hepatocyte nuclear factor 4-alpha (Homo sapiens) (UniProt P41235); test: ATG_HNF4a_TRANS: Attagene TRANS-FACTORIAL HepG2 Assay for human Hepatocyte Nuclear Factor 4 alpha (HNF4a) (AID 2282982); details: HepG2 HNF4a transactivation reporter, mRNA readout
# Chain of Hepatocyte nuclear factor 4-alpha (Homo sapiens) (P41235 whole entry, looked up, the tested form may be a part): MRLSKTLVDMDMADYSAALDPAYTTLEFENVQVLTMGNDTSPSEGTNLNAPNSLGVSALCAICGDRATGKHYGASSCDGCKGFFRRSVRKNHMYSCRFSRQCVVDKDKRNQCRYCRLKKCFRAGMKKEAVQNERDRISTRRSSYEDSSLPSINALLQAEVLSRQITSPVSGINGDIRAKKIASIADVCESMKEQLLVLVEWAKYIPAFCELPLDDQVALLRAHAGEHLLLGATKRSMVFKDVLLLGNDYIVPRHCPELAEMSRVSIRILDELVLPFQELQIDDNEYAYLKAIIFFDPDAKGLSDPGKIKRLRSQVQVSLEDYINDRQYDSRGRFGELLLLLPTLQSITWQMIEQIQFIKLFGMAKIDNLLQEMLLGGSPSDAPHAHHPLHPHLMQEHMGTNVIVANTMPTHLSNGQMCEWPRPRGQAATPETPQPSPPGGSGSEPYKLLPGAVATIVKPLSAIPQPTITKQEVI
# Outline: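 HepG2 cells transiently transfected with multiplexed GAL4-UAS reporter units responsive to chimeric NR-GAL4 proteins; compound exposure 24 h. Reporter mRNA quantified by RT-PCR, 6-FAM labelling, HpaI digestion and capillary electrophoresis; gain of signal versus DMSO baseline.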
# [17] = ATG_GAL4_TRANS: Attagene TRANS-FACTORIAL HepG2 Assay for GAL4 (Internal Marker) (AID 2282976); details: HepG2 Attagene TRANS GAL4 internal marker reporter
# Outline: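 Fluorescence from capillary electrophoresis of labelled RT-PCR products quantifies reporter mRNA induction after 24 h dosing of HepG2 cells carrying transfected GAL4-UAS reporter transcription units. Vehicle DMSO serves as baseline.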
# [18] = molecular target: Estrogen-related receptor gamma (Homo sapiens) (UniProt P62508); test: ATG_ERRg_TRANS: Attagene TRANS-FACTORIAL HepG2 Assay for human Estrogen-Related Receptor gamma (ERRg) (AID 2282977); details: HepG2 Attagene TRANS reporter, ERRg transactivation;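 further: hits increase reporter signal over DMSO so potencies reflect activators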
# Outline: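 Transient HepG2 transfectants, 24 h compound exposure, GAL4-UAS reporter mRNA by RT-PCR/6-FAM labelling/capillary electrophoresis; positive direction vs DMSO.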
compound,measurement,setting,value
CCCCCC/C=C/CCCCCCCC(=O)O,outcome,[1],inactive
same,outcome,[2],inactive
same,outcome,[3],inactive
same,outcome,[4],inactive
same,outcome,[5],inactive
same,outcome,[6],inactive
same,outcome,[7],inactive
same,outcome,[8],inactive
same,AC50,[9],67.1 µM (active)
same,outcome,[10],inactive
CCC(Cc1c(I)cc(I)c(N)c1I)C(=O)O (stereo not drawn),outcome,[1],inactive
same,outcome,[11],inactive
same,outcome,[2],inactive
same,AC50,[3],4.99 µM (active)
same,outcome,[4],inactive
same,outcome,[12],inactive
same,outcome,[6],inactive
same,outcome,[13],inactive
same,outcome,[14],inactive
same,outcome,[7],inactive
same,outcome,[10],inactive
O=C1c2c(O)ccc(Nc3ccc(CCO)cc3)c2C(=O)c2c([N+](=O)[O-])ccc(O)c21,outcome,[1],inactive
same,outcome,[11],inactive
same,outcome,[15],inactive
same,outcome,[3],inactive
same,outcome,[4],inactive
same,outcome,[6],inactive
same,outcome,[13],inactive
same,outcome,[14],inactive
same,outcome,[16],inactive
same,outcome,[7],inactive
same,outcome,[8],inactive
same,AC50,[9],30.4 µM (active)
same,outcome,[10],inactive
CCCCOC(=O)C(C)O (stereo not drawn),outcome,[1],inactive
same,outcome,[11],inactive
same,outcome,[2],inactive
same,outcome,[15],inactive
same,outcome,[4],inactive
same,outcome,[5],inactive
same,outcome,[17],inactive
same,outcome,[12],inactive
same,outcome,[6],inactive
same,outcome,[13],inactive
same,outcome,[8],inactive
same,outcome,[10],inactive
CCOCN(C(=O)CS(=O)(=O)O)c1c(C)cccc1CC,outcome,[1],inactive
same,outcome,[11],inactive
same,outcome,[2],inactive
same,outcome,[3],inactive
same,outcome,[4],inactive
same,outcome,[17],inactive
same,outcome,[12],inactive
same,outcome,[6],inactive
same,outcome,[13],inactive
same,outcome,[14],inactive
same,outcome,[16],inactive
same,outcome,[7],inactive
same,outcome,[8],inactive
same,outcome,[9],inactive
same,outcome,[10],inactive
CO[Si](C)(CCC(F)(F)C(F)(F)C(F)(F)C(F)(F)C(F)(F)C(F)(F)F)OC,outcome,[1],inactive
same,outcome,[2],inactive
same,outcome,[3],inactive
same,outcome,[4],inactive
same,outcome,[5],inactive
same,outcome,[18],inactive
same,outcome,[6],inactive
same,outcome,[14],inactive
same,outcome,[16],inactive
same,outcome,[8],inactive
same,outcome,[10],inactive
CC(C)CCCC(C)CCO (stereo not drawn),outcome,[1],inactive
same,outcome,[11],inactive
same,outcome,[2],inactive
same,outcome,[3],inactive
same,outcome,[4],inactive
same,outcome,[5],inactive
same,outcome,[17],inactive
same,outcome,[6],inactive
same,outcome,[14],inactive
same,outcome,[8],inactive
same,outcome,[9],inactive
same,outcome,[10],inactive
O=C(O)C(F)(F)C(F)(F)C(F)(F)OC(F)(C(F)(F)F)C(F)(F)F,outcome,[1],inactive
same,outcome,[11],inactive
same,outcome,[2],inactive
same,outcome,[3],inactive
same,outcome,[4],inactive
same,outcome,[5],inactive
same,outcome,[17],inactive
same,outcome,[12],inactive
same,outcome,[6],inactive
same,outcome,[13],inactive
same,outcome,[8],inactive
same,outcome,[9],inactive
same,outcome,[10],inactive
CCOC(OCC)OCC,outcome,[1],inactive
same,outcome,[11],inactive
same,outcome,[2],inactive
same,outcome,[4],inactive
same,outcome,[17],inactive
same,outcome,[6],inactive
same,outcome,[14],inactive
same,outcome,[16],inactive
same,outcome,[7],inactive
same,outcome,[8],inactive
same,outcome,[9],inactive
same,outcome,[10],inactive
O=S(=O)(O)CCC(F)(F)C(F)(F)C(F)(F)C(F)(F)C(F)(F)C(F)(F)C(F)(F)C(F)(F)F,outcome,[1],inactive
same,outcome,[11],inactive
same,outcome,[2],inactive
same,outcome,[3],inactive
same,outcome,[4],inactive
same,outcome,[17],inactive
same,AC50,[6],40 µM (active)
same,outcome,[13],inactive
same,outcome,[8],inactive
same,outcome,[9],inactive
same,outcome,[10],inactive
CC(C)(C)C(=O)C1C(=O)c2ccccc2C1=O,outcome,[1],inactive
same,AC50,[2],42.2 µM (active)
same,outcome,[15],inactive
same,outcome,[3],inactive
same,outcome,[4],inactive
same,outcome,[6],inactive
same,outcome,[13],inactive
same,outcome,[14],inactive
same,outcome,[16],inactive
same,outcome,[8],inactive
same,outcome,[9],inactive
same,outcome,[10],inactive
NC(O)(C(F)(F)F)C(F)(F)F,outcome,[1],inactive
same,outcome,[11],inactive
same,outcome,[2],inactive
same,outcome,[4],inactive
same,outcome,[17],inactive
same,outcome,[16],inactive
same,outcome,[7],inactive
same,outcome,[9],inactive
same,outcome,[10],inactive
CC(O)C#CC(C)O (stereo not drawn),outcome,[1],inactive
same,outcome,[11],inactive
same,AC50,[2],39.5 µM (active)
same,AC50,[15],99.5 µM (active)
same,outcome,[3],inactive
same,outcome,[4],inactive
same,outcome,[6],inactive
same,outcome,[13],inactive
same,AC50,[16],151 µM (active)
same,outcome,[8],inactive
same,outcome,[9],inactive
same,outcome,[10],inactive
CCc1ccc(C)nc1,outcome,[1],inactive
same,outcome,[11],inactive
same,outcome,[2],inactive
same,outcome,[15],inactive
same,outcome,[4],inactive
same,outcome,[5],inactive
same,outcome,[17],inactive
same,outcome,[12],inactive
same,outcome,[6],inactive
same,outcome,[13],inactive
same,outcome,[16],inactive
same,outcome,[7],inactive
same,outcome,[8],inactive
same,outcome,[10],inactive
